# Rows were chosen to be rich in hits. Some 12% of all compounds tested hit in one or more screens of this group.
# BAZ2B block: inhibitors of human BAZ2B bromodomain; AID 504333; Q9UIF8; 360,000 compounds, 4.4% hits; AlphaScreen BAZ2B-H3K14Ac peptide displacement; Potency, µM (highest dose often 114 µM), without a hit: top-dose activity change, negative = inhibition, most hits filed as inhibitors; note: % is set by controls: 0 for no effect and ±100 for the full control effect; nearly all actives have a fitted effect of over 60% in size
#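 Protein-peptide AlphaScreen: BAZ2B 50 nM, b-H3K14Ac 50 nM, 1x PBS pH 7.4 + 0.01% Tween-20. Preincubation 30 min RT; cpd 30 min RT (top 110 uM); beads 20 min RT, light-protected.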
# L3MBTL1 inh: inhibitors of human L3MBTL1; Q9Y468; AlphaScreen L3MBTL1–H3K9me1 peptide binding; Potency, µM (doses to about 57.1 µM), for the others: at the highest dose activity, negative = inhibition, usual class: inhibitors; 230,000 compounds, 0.66% hits; AID 485360; note: % is set by controls: 0 for no effect and ±100 for the full control effect; nearly all actives have a fitted effect of over 60% in size
#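 AlphaScreen assay: L3MBTL1 (50 nM final) was preincubated 30 min at room temperature with biotinylated H3(1-15)K9me1 peptide (75 nM final), then 30 min with library compounds; streptavidin donor and nickel chelate acceptor beads (10 ug/mL final) added, 30 min dark.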
# Sfp inh: Sfp phosphopantetheinyl transferase inhibition; Biochemical Sfp PPTase activity, qHTS; Potency, µM, for the others: largest response in the series, negative = inhibition, most hits filed as inhibitors; 310,000 compounds, 3.5% hits; AID 1490;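 note: the enzyme is Sfp with the accession as filed and its product quenches rhodamine fluorescence; 0% = enzyme reaction without inhibitor and -100% = no enzyme wells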
#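 Sfp 15 nM + cpd, 15 min RT; start w/ rhodamine-CoA 5 uM, BHQ-2-YbbR 12.5 uM (final); 50 mM Hepes pH 7.6, 10 mM MgCl2, 0.01% NP-40, 0.01% BSA; read 525/598 nm at 0 and 30 min.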
# G9a inh: G9a (human) methyltransferase inhibition; Potency, µM (doses to about 102 µM), without a hit: top-dose activity, negative = inhibition, actives largely listed as inhibitors; Q96KQ7; G9a H3K9 monomethylation, AlphaScreen, 2 h; 350,000 compounds, 8.8% hits; note: % is set by controls: 0 for no effect and ±100 for the full control effect; nearly all actives have a fitted effect of over 75% in size
#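 Using a bead-based AlphaScreen, monomethylated H3K9 product from 2 h room-temperature reactions (G9a 20 nM, peptide 500 nM, SAM 20 uM) was detected with 0.5 ug/mL rabbit anti-H3K9me1 antibody.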
# HP1b binding inh: HP1-beta chromodomain-methylated histone interaction inhibition; AlphaScreen HP1-beta / biotin-H3K9me3 peptide binding; Potency, µM (doses to about 114 µM), without a hit: at the highest dose activity change, negative = inhibition, actives largely listed as inhibitors; 390,000 compounds, 0.56% hits; P83916; note: nearly all actives have a fitted effect of over 70% in size
#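 AlphaScreen: HP1-beta (50 nM) preformed 30 min with biotin-H3(1-18)K9me3 peptide (50 nM) in PBS pH 7.4, 0.01% Tween-20. Compound added for 30 min at RT, then streptavidin donor/nickel chelate acceptor beads (10 ug/mL) for 30 min.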
# JMJD2A Tudor inh: JMJD2A Tudor domain (human) inhibition; AlphaScreen JMJD2A-Tudor / H3K4me3 peptide binding; O75164; 390,000 compounds, 4.4% hits; Potency, µM (titrated, usually from 114 µM), inactives show at the top dose activity change, negative = inhibition, most hits filed as inhibitors; note: % is set by controls: 0 for no effect and ±100 for the full control effect; nearly all actives have a fitted effect of over 50% in size
# Target sequence (O75164 whole entry, looked up, the tested form may be a part): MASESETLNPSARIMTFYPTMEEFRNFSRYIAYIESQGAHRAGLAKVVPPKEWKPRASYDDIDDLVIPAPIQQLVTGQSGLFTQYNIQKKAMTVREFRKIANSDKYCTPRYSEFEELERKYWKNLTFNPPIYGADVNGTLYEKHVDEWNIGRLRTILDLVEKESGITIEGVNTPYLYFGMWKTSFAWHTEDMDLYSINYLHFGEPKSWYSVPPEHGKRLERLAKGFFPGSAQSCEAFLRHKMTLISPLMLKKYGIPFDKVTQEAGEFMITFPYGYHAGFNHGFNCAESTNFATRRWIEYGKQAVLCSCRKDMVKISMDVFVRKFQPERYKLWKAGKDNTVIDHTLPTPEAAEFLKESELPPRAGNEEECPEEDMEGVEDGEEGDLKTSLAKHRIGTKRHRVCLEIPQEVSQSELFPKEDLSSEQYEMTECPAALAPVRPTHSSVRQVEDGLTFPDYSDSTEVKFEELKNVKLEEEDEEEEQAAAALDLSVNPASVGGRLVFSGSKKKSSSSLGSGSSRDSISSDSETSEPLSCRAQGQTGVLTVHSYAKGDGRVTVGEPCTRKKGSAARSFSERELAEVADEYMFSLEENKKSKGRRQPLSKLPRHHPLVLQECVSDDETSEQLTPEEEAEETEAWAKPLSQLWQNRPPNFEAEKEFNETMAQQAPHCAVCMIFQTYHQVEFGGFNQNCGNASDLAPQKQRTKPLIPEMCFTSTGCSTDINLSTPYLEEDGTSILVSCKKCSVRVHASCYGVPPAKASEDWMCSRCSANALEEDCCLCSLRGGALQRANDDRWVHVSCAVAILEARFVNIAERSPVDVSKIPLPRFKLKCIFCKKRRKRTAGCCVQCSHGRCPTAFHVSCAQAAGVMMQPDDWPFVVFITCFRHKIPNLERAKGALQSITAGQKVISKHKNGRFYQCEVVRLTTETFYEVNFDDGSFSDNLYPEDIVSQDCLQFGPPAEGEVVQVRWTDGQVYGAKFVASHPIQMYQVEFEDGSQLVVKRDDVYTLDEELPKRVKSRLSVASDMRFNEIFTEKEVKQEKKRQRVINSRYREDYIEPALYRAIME
# Starred values were filed as active, the others as inactive; ? = inconclusive; · = no result shown; ! = a repeat was not active; [ ] = another dose, or the depositor's remark. Calls come from the whole dose curve; as a rule, active = well fitted curve in the direction sought with a large enough effect; inconclusive = small, poorly fitted or top-dose-only effect, or another doubt; inactive = no such curve, though single readings can be large; an effect the other way counts as inactive or inconclusive. Potency is the fitted concentration of half-maximal effect.
SMILES,BAZ2B block,L3MBTL1 inh,Sfp inh,G9a inh,HP1b binding inh,JMJD2A Tudor inh
CCc1ccc(N2CSC3=C(C#N)C(c4cccs4)CC(=O)N3C2)cc1 (stereo unspecified),?,-9%,2.5µM*,?,-34%,32µM*
O=C(Cc1nc(-c2ccc(Br)s2)cs1)NCCN1CCOCC1,4%,·,50µM*,-1%[12.7 µM],-2%,-20%
CN1CCN(C(=S)c2ccc(-c3cccc(Cl)c3Cl)o2)CC1,?,?,-13%,40µM*,45µM*,28µM*
CN1CCN(c2ccc(S(=O)(=O)N3CCCCC3)cc2NC(=O)c2ccc3ccccc3c2)CC1,?,-23%,40µM*,?,-23%,?
Cc1ccc(C)c(Oc2cc(NN3CCCCC3)c([N+](=O)[O-])cc2[N+](=O)[O-])c1,?,3%,4%,7.9µM*,-12%,?
COc1ccc(N2C(=O)CC(N3CCN(Cc4ccc5c(c4)OCO5)CC3)C2=O)cc1 (stereo unspecified),-2%,-16%,-16%,40µM*,35%,-19%
CCC(CC)c1nnc(NC(=O)c2cc([N+](=O)[O-])ccc2N2CCOCC2)s1,·,3%,·,·,-8%,?
Cc1cc(NC(=O)CSc2nnc(-c3ccccc3F)n2N)no1,·,-7%,·,·,7%,-23%
Clc1cccc(OCCn2ccnc2)c1,-4%,-3%,9%,·,30%,-10%
O=C(CCNC(=O)C1CCN(S(=O)(=O)c2ccc(F)cc2)CC1)Nc1ccccc1,-5%,·,11%,·,21%,-16%
C=CCn1c(Cc2nc3ccc(Cl)cc3[nH]2)n[nH]c1=S,?,·,50µM*,?,6%,?
COC(C(C)/C=C/CC(=O)OCCCc1ccccc1)C1CCCCC1 (stereo unspecified),·,·,6%,·,·,·
CCOc1ccc(-n2c(=O)c3c4c(sc3n(CC(=O)NC(C)CC)c2=O)CCCC4)cc1 (stereo unspecified),5%,·,·,1%[59 µM],17%,-12%
Cc1nc2ncccn2c1-c1csc(NCc2ccco2)n1,?,-18%,8.9µM*,?,5%,-6%[57.1 µM]
Cc1cccc(-n2cnc3cc(C(=O)NCc4ccccc4Cl)ccc32)c1,?,·,·,-25%[59 µM],16%,-27%
COc1ccc(NC(=O)Cn2c(=O)n(CCc3ccccc3)c(=O)c3c4c(sc32)CCCC4)cc1,7%,·,·,-6%[59 µM],18%,-10%
CCCn1c(=O)sc2cc(NC(=O)COc3ccc(Cl)cc3)ccc21,-4%,·,·,-3%[59 µM],10%,-12%
Cc1ccc(NC(=O)Nc2cccc([N+](=O)[O-])c2)cc1F,10%,-5%,79µM*,-5%,-4%,-16%
O=C1CS/C(=N/N=C/c2ccncc2)N1,-6%,10%,-9%,·,17%,?
CCOC(=O)c1cc2c(ccn2C)n1CC(=O)N1CCCC(C)C1 (stereo unspecified),?,-13%,13%,15%[59 µM],-9%,-18%
C=CCSC1=N/C(=C\c2cc(OCC)c(OC(C)=O)c([N+](=O)[O-])c2)C(=O)S1,35µM*,1.4µM*,56µM*,13µM*,28µM*,18µM*
O=C(N/N=C/c1cccc2nccnc12)c1ccncc1,18µM*,?,?,17%,37%,56µM*
CCSC1=C(C#N)C(c2ccc(F)cc2)CC(=O)N1 (stereo unspecified),6%,8%,-4%,-13%,32%,-3%
O=C(/C(=C(/[O-])c1ccccc1)[n+]1ccccc1)c1ccc([N+](=O)[O-])cc1,-2%,-3%,6%,-32%[59 µM],20%,-4%
O=C(OCC#CCSc1nnc(-c2cccc3ccccc23)o1)c1ccco1,79µM*!,?,-6%,21%[0.501 µM],54%,7%
SMILES,BAZ2B block,L3MBTL1 inh,Sfp inh,G9a inh,HP1b binding inh,JMJD2A Tudor inh
CCN(CC)CCn1c2c(c(SCC(=O)Nc3cccc(C(F)(F)F)c3)nc1=O)CCC2,-13%,·,·,-19%[59 µM],17%,-16%
O=C(Nc1ccc(O)c(C(=O)O)c1)Oc1ccccc1,-1%,9%,?,50µM*,29%,-21%
Cc1ccc(NC(=O)CN2C(=O)S/C(=C\c3ccccn3)C2=O)cc1,4%,14%,-17%,-12%[59 µM],37%,-3%
O=S(=O)(NCC(c1ccco1)N1CCc2ccccc21)c1ccccc1 (stereo unspecified),40µM*,?,·,45µM*,?,?
Nn1cc(-c2ccccc2)nc1SCC(=O)N1CCN(S(=O)(=O)c2ccccc2)CC1,?,-3%,-16%,25µM*,9%,-21%
Cc1ccc(C2=Nc3ccccc3N(CC(=O)Nc3cccc(F)c3)C(=O)C2)cc1C,7%,·,·,-5%[59 µM],70%,?
CCOc1ccccc1-c1cc(-c2n[nH]c(=S)n2CC)c2ccccc2n1,-37%,-5%,3%,10µM*,17%,45µM*
Cc1cccc(-c2c3c(=O)n(C)c(=O)n(C)c3cn2-c2ccccc2O)c1,-15%,-9%,50µM*,?,30%,-18%
Nc1ncc(-c2ccccc2)n1CC1CCCO1 (stereo unspecified),20µM*,-22%,?,29%[0.501 µM],6%,?
CCn1c(CNC(=O)c2ccc(OC)c(OC)c2)nnc1SCC(=O)c1ccc(OC)cc1,-4%,20%[11.4 µM],-14%,11µM*,-13%,-4%[11.4 µM]
N=C(N)Sc1nc(N2CCCCC2)nc(N2CCCCC2)n1,79µM*,10%,-20%,9%[12.7 µM],30%,-14%
CSc1nccn1C(=O)c1ccccc1[N+](=O)[O-],-31%,·,40µM*,35µM*,10%,35µM*
CCOC(=O)C1CCN(C(=O)c2c(C)oc3c2C(=O)c2ccccc2C3=O)CC1,-15%,-6%,-26%,50µM*,24%,-14%
O=C(CSc1nnc(-c2cccs2)n1CC1CCCO1)N1CCCC1 (stereo unspecified),0%,12%,11%,27%,14%,-8%
COc1ccc(-c2csc(Nc3ncccc3C)n2)cc1,-9%,-9%,4%,18µM*,-2%,?
Cc1ccc(NC(=O)C(=O)NCCCN2CCCC2=O)cc1,-9%,9%,·,1%,20%,-7%
CCOC(=O)CC1=C(C(=O)OCC)C(c2cccs2)C(C#N)=C(N)O1 (stereo unspecified),-39%,·,-7%,-29%[59 µM],20%,-8%
COC(=O)c1c(C)[nH]c(C(=O)CC#N)c1C,?,·,2%,3%,39%,-8%
Cc1ccc(C)c(/C(O)=C2\C(=O)C(=O)N(Cc3cccnc3)C2c2cccnc2)c1 (stereo unspecified),79µM*,-2%,-28%,?,17%,-22%
Nc1ccc(Oc2cc(N)cc(Oc3ccccc3)c2)cc1,50µM*,·,8%,?,?,?
Clc1ccc(CN2CCN(/N=C/c3ccco3)CC2)cc1,?,·,3%,50µM*,?,?
